PubChem BioAssay
Inconclusive results are not listed. Calls of active or inactive are those of the source.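 How the source made its calls, unless noted: active means RAM network inhibition above 8.4% in each of two replicates, 3 SD over the compound average; inconclusive means above 8.4% inhibition in only one replicate; inactive means 8.4% inhibition or less in each replicate.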

Columns and labels:
[1] = biological target: Pantothenate synthetase (Mycobacterium tuberculosis (strain ATCC 25618 / H37Rv)) (UniProt P9WIL5); experiment: Recombinant Mtb pantothenate synthetase (PanC) inhibitors, coupled enzyme, confirmatory (AID 375; call rule not given here;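 further: 0% = full reaction with vehicle and 100% = no enzyme background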); settings: coupled enzyme assay; at 10 µM, stronger effect = higher value
[2] = reducers of endogenous Her2 protein level, primary screen, SKBR3 breast tumor cells, AlphaScreen, ATP viability (AID 461;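 active means Her2 level under about 52% in both replicate screens, with viability over 70% of control, limit read from the data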;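 on Her2 level: lower value means less Her2 protein in the cells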;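 on viability: percent of carrier control wells set as 100% viability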); settings: 18-24 h, measured here: SKBR3 viability, ATP luminescence, at 10 µM
[3] = biological target: Receptor tyrosine-protein kinase erbB-2 (Homo sapiens) (UniProt P04626); experiment: as above; settings: 18-24 h, at 10 µM, stronger effect = lower value
[4] = SK-BR-3 cell growth inhibitors, pilot screen, 24 h, human (AID 572;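 active means viability at or below 10% of carrier control in both of two separate runs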;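 further: compound exposure lasted between 18 and 24 h rather than exactly 24 h; 100% = carrier-treated control wells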); settings: SK-BR-3 viability, CellTiter-Glo luminescence, at 10 µM, stronger effect = lower value
[5] = HUVEC growth inhibition – cell-based, human, primary screen (AID 575;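 active means viability at or below 30% in both replicate assays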;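 further: 100% = median of untreated cell wells with 0.1% DMSO on each plate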); settings: HUVEC proliferation, CellTiter-Glo luminescence, 72 h; at 10 µM; stronger effect = lower value
[6] = growth inhibitors of H69AR lung tumor, primary screen, human, duplicate replicates (AID 580;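 active means viability at or under a set limit in both replicates, limit being median viability minus 3 SD, cut at about 48% in these data, passing the limit was not always enough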;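 further: 100% = mean luminescence of untreated wells and 0% = no signal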); settings: H69AR lung tumor cells viability, ATP luminescence, 72 h; at 10 µM; stronger effect = lower value
[7] = reversal of MRP1-mediated doxorubicin resistance, pilot screen, H69AR cells, doxorubicin co-treatment (AID 601;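 active means viability loss from added drug above about 55%, and viability with drug at most 40%, in both replicates, limit read from the data, passing the limit was not always enough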); settings: CellTiter-Glo, 72 h, at 10 µM; for differential viability (reversal): stronger effect = higher value
[8] = 384-well plate pilot, post-Golgi transport modulator project, inhibition of yeast transport mutant growth (AID 636; in the data active means inhibition above about 31%); settings: absorbance 615 nm, about 18 h, stronger effect = higher value
[9] = growth suppression of yeast trafficking mutant, preliminary HTS, modulators of trafficking downstream of Golgi apparatus project, 1536-format plate, OD 615 nm (AID 637; in the data active means inhibition above about 30%); settings: yeast transport mutant growth, absorbance 615 nm, 18 h; stronger effect = higher value
[10] = OD615 S. cerevisiae growth inhibition, permissive medium, pilot counter-assay, permissive growth control for S. cerevisiae lifespan shortening project (AID 705;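 active means growth inhibition above 25% in both replicates, a cutoff set 3 SD above the mean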); settings: OD615, 24 h, at 10 µM, stronger effect = higher value
[11] = Restrictive medium S. cerevisiae growth inhibition, OD615, pilot screen of yeast lifespan reduction project, restrictive growth control (AID 706;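 active means growth inhibition above a set limit, 3 SD over mean compound inhibition, in both replicates, cut at about 43% in these data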;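 further: modified DeaD lifespan yeast strain shifted to restrictive glucose medium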); settings: OD615, 48 h, at 10 µM, stronger effect = higher value
[12] = viability gain of MRP-1-high H69AR cells under doxorubicin, pilot screen, MRP-1 activator project, CellTiter-Glo, duplicate (AID 807;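 active means viability increase at or above a cutoff of the median across tested compounds plus 3 SD, cut at about 8.5% in these data, passing the limit was not always enough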;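 further: compound pretreatment 18-22 h then 72 h combined with doxorubicin; 0% = doxorubicin alone and 100% = vehicle without doxorubicin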); settings: H69AR viability with doxorubicin, CellTiter-Glo luminescence; at 10 µM; stronger effect = higher value
[13] = growth suppression of beta-catenin knockout HCT116, pilot screen, human colon tumor cells (AID 823;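 active means cell viability at or below a set limit in both duplicate runs, the limit being the all-compound median minus 4 SD, cut at about 23% in these data, passing the limit was not always enough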;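 further: 0% = wells killed by 20 µM Hyamine and 100% = untreated DMSO cell wells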); settings: CellTiter-Glo, 60 h, at 10 µM, stronger effect = lower value
[14] = growth suppression of PTEN-deleted HCT116, pilot screen, cell-based, HCT116 clonal line, CellTiter-Glo (AID 824;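 active means viability at or below 27.92% in each of two runs, the all-compound median minus 4 SD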;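 further: 0% = 20 µM Hyamine control and 100% = vehicle cell control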); settings: 60 h, at 10 µM, stronger effect = lower value
[15] = inhibitors of the yeast RAM network, pilot screen, dse1pr::URA3 reporter, 5-FOA selection (AID 869;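 active means inhibition over a set limit, the all-compound mean plus 3 SD, in both replicate runs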;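 further: 0% = DMSO wells with no growth and 100% = 10 µM 1-NA-PP1 with full growth; RAM network block rescues cells from 5-FOA so hits raise OD615 growth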); settings: S. cerevisiae dse1pr::URA3 5-FOA growth, OD615, 2 d, at 10 µM, stronger effect = higher value
[16] = RAM signaling pathway blockade in yeast – S. cerevisiae, Pdr1DBD-CYC8 efflux-inhibited sensitized strain, primary screen (AID 1298);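 further: 0% = DMSO untreated cells without growth and 100% = 10 µM 1-NA-PP1 full growth; higher means more yeast growth rescued from 5-FOA killing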; settings: S. cerevisiae cbk1-as DSE1-URA3 strain, 5-FOA growth OD615, 2 d; at 50 µM; stronger effect = higher value
[17] = H69AR cells + 2 uM doxorubicin, measured here: viability with 2 uM doxorubicin, stronger effect = lower value
[18] = H69AR cells, compound alone cytotoxicity

Sequence of Receptor tyrosine-protein kinase erbB-2 (Homo sapiens) (P04626 whole entry, looked up): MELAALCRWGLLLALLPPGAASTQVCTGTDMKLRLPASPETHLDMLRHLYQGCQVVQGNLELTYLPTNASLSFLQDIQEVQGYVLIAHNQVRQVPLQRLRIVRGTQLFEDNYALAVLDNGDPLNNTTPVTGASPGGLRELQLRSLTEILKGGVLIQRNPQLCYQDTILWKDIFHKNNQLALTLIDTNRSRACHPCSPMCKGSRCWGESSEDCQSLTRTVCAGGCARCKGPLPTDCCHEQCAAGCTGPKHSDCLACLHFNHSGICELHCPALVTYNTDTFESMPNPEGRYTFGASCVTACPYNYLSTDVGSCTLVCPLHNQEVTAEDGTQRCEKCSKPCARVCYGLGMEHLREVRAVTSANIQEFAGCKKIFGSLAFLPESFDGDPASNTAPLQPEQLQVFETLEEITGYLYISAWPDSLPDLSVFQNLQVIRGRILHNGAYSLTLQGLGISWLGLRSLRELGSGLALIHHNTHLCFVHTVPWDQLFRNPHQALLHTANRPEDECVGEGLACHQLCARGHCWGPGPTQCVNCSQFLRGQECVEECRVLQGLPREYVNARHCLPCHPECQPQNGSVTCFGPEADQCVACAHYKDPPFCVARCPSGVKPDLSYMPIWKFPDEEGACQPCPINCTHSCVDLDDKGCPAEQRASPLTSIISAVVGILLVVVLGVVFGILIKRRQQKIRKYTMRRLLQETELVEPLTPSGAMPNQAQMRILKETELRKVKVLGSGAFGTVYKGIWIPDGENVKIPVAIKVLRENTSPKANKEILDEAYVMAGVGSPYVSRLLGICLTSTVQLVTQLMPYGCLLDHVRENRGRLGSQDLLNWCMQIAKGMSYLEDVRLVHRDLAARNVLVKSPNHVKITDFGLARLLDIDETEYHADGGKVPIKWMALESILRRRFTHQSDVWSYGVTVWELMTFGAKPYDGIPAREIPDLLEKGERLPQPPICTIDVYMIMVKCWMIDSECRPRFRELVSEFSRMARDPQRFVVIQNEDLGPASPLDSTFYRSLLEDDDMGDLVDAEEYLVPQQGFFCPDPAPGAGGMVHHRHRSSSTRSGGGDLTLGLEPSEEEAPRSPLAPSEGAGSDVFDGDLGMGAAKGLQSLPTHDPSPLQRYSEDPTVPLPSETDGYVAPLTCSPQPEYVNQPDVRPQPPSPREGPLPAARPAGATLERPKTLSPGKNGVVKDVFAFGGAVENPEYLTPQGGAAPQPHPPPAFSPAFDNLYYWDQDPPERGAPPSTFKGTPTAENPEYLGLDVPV
Sequence of Pantothenate synthetase (Mycobacterium tuberculosis (strain ATCC 25618 / H37Rv)) (P9WIL5 whole entry, looked up): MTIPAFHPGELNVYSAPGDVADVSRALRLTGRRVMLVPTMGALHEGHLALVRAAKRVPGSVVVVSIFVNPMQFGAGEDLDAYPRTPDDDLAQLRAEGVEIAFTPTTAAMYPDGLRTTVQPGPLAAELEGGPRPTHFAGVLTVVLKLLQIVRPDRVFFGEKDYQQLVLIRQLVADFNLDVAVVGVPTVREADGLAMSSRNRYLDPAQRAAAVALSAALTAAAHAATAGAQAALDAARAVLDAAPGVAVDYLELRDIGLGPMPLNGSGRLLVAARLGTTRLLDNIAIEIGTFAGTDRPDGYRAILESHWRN

| Structure (SMILES) | inhibition [1] | viability [2] | Her2 level [3] | viability [4] | viability [5] | viability [6] | differential viability (reversal) ([7]; H69AR cells + 2 uM doxorubicin) | viability [7, 17] | viability [7, 18] | inhibition [8] | inhibition [9] | growth inhibition [10] | growth inhibition [11] | viability increase [12] | viability [13] | viability [14] | inhibition [15] | RAM network inhibition [16] |
| --- | --- | --- | --- | --- | --- | --- | --- | --- | --- | --- | --- | --- | --- | --- | --- | --- | --- | --- |
| Cc1ccc(CC2C(=O)N(C)C(=O)N(C)C2=O)s1 | 0% (inactive) | 106% | 119% (inactive) | 106% (inactive) | 82.8% (inactive) | 95.4% (inactive) | 7.06% (inactive) | 88.3% | 95.4% | -3.77% (inactive) | -1.67% (inactive) | -2.9% (inactive) | 3.58% (inactive) | 0.21% (inactive) | 100% (inactive) | 99.6% (inactive) | -0.01% (inactive) | 4.4% (inactive) |
| CP(C)(=O)CCC(=O)O | 0% (inactive) | 101% | 105% (inactive) | 101% (inactive) | 81.4% (inactive) | 100% (inactive) | 18.2% (inactive) | 82.1% | 100% | -4.94% (inactive) | 3.44% (inactive) | -18% (inactive) | -19.2% (inactive) | 0.16% (inactive) | 101% (inactive) | 98.1% (inactive) | 0.42% (inactive) | 2.22% (inactive) |
| O=C(C(Cc1ccccc1)NS(=O)(=O)c1ccc(F)cc1)N1CCC2(CC1)OCCO2 (stereo not drawn) | 0% (inactive) |  |  | 95% (inactive) | 94.2% (inactive) | 79% (inactive) | 15.6% (inactive) | 63.4% | 79% | -0.13% (inactive) | -0.16% (inactive) | -6.55% (inactive) | -17.2% (inactive) | -3.5% (inactive) | 95.4% (inactive) | 93.5% (inactive) | -0.725% (inactive) | 0.31% (inactive) |
| O=C1CC(=O)N(c2ccc(Cl)cc2Cl)C(=O)N1 |  |  |  |  |  |  |  |  |  |  |  | -10.7% (inactive) | 11.2% (inactive) | 0.06% (inactive) | 93.2% (inactive) | 91.2% (inactive) | 0.19% (inactive) | 1.94% (inactive) |
| Cc1cc(OC(=O)c2ccco2)c2c3c(c(=O)oc2c1)CCC3 |  |  |  |  |  |  |  |  |  |  |  | 2.81% (inactive) | -1.05% (inactive) | -1.26% (inactive) | 94.3% (inactive) | 85.2% (inactive) |  | 4.5% (inactive) |
| CCOC(=O)C1CCN(/C=C2/C(=O)NC(=O)N(c3ccc(OCC)cc3)C2=O)CC1 |  |  |  |  |  |  |  |  |  |  |  | -11.5% (inactive) | -20.2% (inactive) | 1.62% (inactive) | 98% (inactive) | 97.5% (inactive) | 1.87% (inactive) | 1.16% (inactive) |
| CCOc1ccccc1C1SCC(=O)Nc2c1c(=O)[nH]n2C(CC)CC (stereo not drawn) |  |  |  |  |  |  |  |  |  |  |  | -3.42% (inactive) | -8.7% (inactive) | -0.06% (inactive) | 93.5% (inactive) | 93.3% (inactive) | 1.07% (inactive) | 0.37% (inactive) |
| CCCCn1c(C)c(C(=O)OCC)c2c(CN3CCOCC3)c(O)ccc21 | 2% (inactive) | 110% | 92.5% (inactive) | 110% (inactive) | 58.5% (inactive) | 73.3% (inactive) | -6.07% (inactive) | 79.4% | 73.3% | -4.34% (inactive) | 4.33% (inactive) | -15.6% (inactive) | -9.74% (inactive) | -6.39% (inactive) | 68.3% (inactive) | 72.6% (inactive) | -0.155% (inactive) | 2.5% (inactive) |
| CCCCCCOc1ccc(CN2CCN(C)CC2)cc1 | 0% (inactive) | 83.5% | 87% (inactive) | 83.5% (inactive) | 61.5% (inactive) | 77.2% (inactive) | 6.76% (inactive) | 70.5% | 77.2% | -5.06% (inactive) | 3.44% (inactive) | -13.5% (inactive) | -20.8% (inactive) | -5.38% (inactive) | 47.7% (inactive) | 49% (inactive) | -0.45% (inactive) | 0.09% (inactive) |
| Cc1cccc(N2CCc3c2nc2ccccc2c3N)c1 | 0% (inactive) | 84.5% | 86% (inactive) | 84.5% (inactive) |  |  | -14.1% (inactive) | 63.9% | 49.8% | -2.53% (inactive) | 7.67% (inactive) | -1.63% (inactive) | -0.635% (inactive) | -6.21% (inactive) | 36.4% (inactive) | 44.5% (inactive) | 3.02% (inactive) | 4.96% (inactive) |
| CCCCNC(=O)c1c(N)n(CCCOC)c2nc3ccccc3nc12 | 0% (inactive) | 89% | 82% (inactive) | 89% (inactive) | 71.8% (inactive) |  | -25.4% (inactive) | 79.4% | 54% | 1.1% (inactive) | 5.24% (inactive) | 1.92% (inactive) | -1.88% (inactive) | -6.16% (inactive) | 68.5% (inactive) | 67.8% (inactive) | 0.37% (inactive) | -3.2% (inactive) |
